High-throughput results from PubChem BioAssay.
PKM2 activator: increases activity of human pyruvate kinase M2; P14618; purified PKM2, Kinase-Glo ATP luminescence, activation; response scale: 0% is enzyme alone, no compound; Potency, µM (doses to about 57.5 µM), inactives show at the highest dose activation, most hits filed as activators; 260,000 tested, 0.34% active; AID 1631; also: potency is read from the fitted curve at half-maximal effect; % is scaled to controls: 0 for no effect and ±100 for the full control effect; nearly all actives have a fitted effect of over 55% in size
Target sequence (P14618 whole entry, looked up): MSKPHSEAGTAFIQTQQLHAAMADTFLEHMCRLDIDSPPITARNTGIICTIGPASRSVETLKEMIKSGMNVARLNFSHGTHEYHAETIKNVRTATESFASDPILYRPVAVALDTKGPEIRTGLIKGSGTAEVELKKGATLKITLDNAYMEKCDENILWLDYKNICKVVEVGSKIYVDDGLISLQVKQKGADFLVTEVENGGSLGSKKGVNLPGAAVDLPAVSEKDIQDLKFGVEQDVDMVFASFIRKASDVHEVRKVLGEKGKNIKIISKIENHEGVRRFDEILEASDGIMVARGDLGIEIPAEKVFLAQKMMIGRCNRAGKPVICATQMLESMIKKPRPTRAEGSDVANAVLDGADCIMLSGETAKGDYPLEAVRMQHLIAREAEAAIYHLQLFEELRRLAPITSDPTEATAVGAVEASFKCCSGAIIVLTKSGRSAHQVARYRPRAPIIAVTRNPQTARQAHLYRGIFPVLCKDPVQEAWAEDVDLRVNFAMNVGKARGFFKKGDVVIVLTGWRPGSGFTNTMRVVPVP
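Purified hPK-M2 (>95%) run at intermediate activity with 0.1 mM ADP and 0.5 mM PEP in 50 mM imidazole pH 7.2, KCl, MgCl2; 1 h room temperature. ATP formed read by Kinase-Glo luminescence; normalized to uninhibited and no-enzyme controls.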
TRPML1 agonist: agonists of human TRPML1 channel; 410,000 tested, 0.12% active; Q9GZU1; AID 624414; activation, % (concentration not given with the values); TRPML1-expressing cells, Ca2+ dye fluorescence, FDSS; in the data active = activation above about 50%; inconclusive = mostly about 30% to 49%; also: 0% is about no effect
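TRPML1-DL cells, Tet-induced overnight (~16 h, 37 degrees C), loaded 45-90 min at room temperature with Ca8 no-wash calcium dye plus quencher. FDSS fluorescence: 10 s baseline, compound pin-transfer, 110 s agonist read, then EC80 54-4 (4uM final) and 110 s antagonist read.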
TRPML1 blocker: blocks the human TRPML1 channel; Q9GZU1; TRPML1-inducible cells, Ca2+ dye fluorescence, FDSS; hits give low values; inhibition of EC80 agonist-evoked calcium signal; activity change, negative = inhibition, % (concentration not given with the values); 390,000 tested, 0.02% active; AID 624415; in the data active = activity change below about -50%; inconclusive = between about -30% and that limit;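 also: stimulus is agonist 54-4 at its EC80 concentration; % is scaled to controls: 0 for no effect and ±100 for the full control effect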
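Calcium fluorescence in TRPML1-DL cells induced overnight with Tet: a 110 s read after compound pin addition, then a 110 s antagonist read after challenge with 54-4 at 4 uM final (EC80).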
IL-2 act: IL-2 activation. activation, % (series mostly up to about 46 µM). AID 652025. 360,000 tested, 0.065% active. IL-2 activation reporter assay, cell-based qHTS; stimulated with anti-CD3/CD4/CD28 beads; in transgenic mouse T cells; in the data active = activation above about 50%; inconclusive = mostly about 30% to 49%; also: 0% is about no effect
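Unstimulated transgenic mouse T cells, 750 per well, received compound and, after 60 minutes, anti-CD3/anti-CD4 bead plus anti-CD28 stimulation. EGFP and DsRed were quantified after 18 hours.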
BRCA1 expr up: BRCA1 expression activation; MCF7-BRCA1-FFLuc reporter, luminescence, 48 h; response scale: scaled: vehicle 0%, 10 µM genistein 100%; Potency, µM (titrated, usually from 46.1 µM), for inactives: at the top dose activation, usual class: activators; 380,000 tested, 1.1% active; AID 624202; also: potency is read from the fitted curve at half-maximal effect; nearly all actives have a fitted effect of over 80% in size
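48 h compound treatment of MCF7-BRCA1-FFLuc cells (phenol-red free MEM, 37 °C), then 15 min with luciferase substrate and luminescence imaging.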
PTAP TSG101 blk: blocks PTAP/TSG101 interaction to inhibit HIV-1 budding | Q99816 | Fluorescence polarization, FITC-PTAP peptide / Tsg101 binding | Potency, µM (titrated, usually from 115 µM), for the others: at the highest dose activity change, negative = inhibition, usual class: inhibitors | 340,000 tested, under 10 active | AID 493005; active = well fitted inhibition curve with a large enough effect in the main read-out, with a control signal flat, not every such curve was filed as active; inconclusive = small, poorly fitted or top-dose-only effect, or effect the other way, or a change in a side signal; inactive = no such curve, though single readings can be large or run the other way; also: potency is read from the fitted curve at half-maximal effect; % of control where 0% means no effect
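Compounds were pin-transferred onto Tsg101 binding domain (10 uM final) in HEPES pH 7.5 buffer, then FITC-PTAP peptide was added at 50 nM final. After 20 min at RT, polarization reported peptide displacement across a qHTS concentration series.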
* = called active by the depositor; ? = inconclusive; . = no result given; [ ] = remark or other dose. An excerpt weighted towards active compounds, which were near 1.3% of everything screened. Unless noted, calls follow the shape of the dose curve; as a rule, active = well fitted activation curve with a large enough effect; inconclusive = small, poorly fitted or top-dose-only effect; inactive = no such curve, though single readings can be large or run the other way.

SMILES	PKM2 activator	TRPML1 agonist	TRPML1 blocker	IL-2 act	BRCA1 expr up	PTAP TSG101 blk
O=C1N/C(=C/c2ccc(N3CCCC3)cc2)C(=O)N1c1ccccc1	-1%	4	7	157*	63%	-1%
CC(=O)c1ccc(-c2ccc(-c3cc(=O)oc4c(C(C)C)ccc(C)c34)cc2)cc1	.	64*	-1	0	-17%	1%
COc1cccc(/C=C/c2nc3ccccc3nc2/C=C/c2cccc(OC)c2OC)c1OC	.	1	.	.	9%	.
OCc1cn(-c2ccccc2)nc1-c1ccco1	-12%	0	5	-1	?	-5%
O=C(NCCc1ccccc1)c1ccc(Cl)c([N+](=O)[O-])c1	4%	0	-10	-1	4µM*	-5%
N/C(=N\OC(=O)c1ccc(Br)cc1)c1ccncc1	0%	-1	-2	-2	4µM*	1%
CC1CCc2nc(NC(=O)c3ccco3)sc2C1 (stereo not given)	-20%	-1	2	-2	?	-5%
C=CC1=C2C=C(C3CC3)N(CCCOC(C)C)C=C2C(=O)C(C)(OC(=O)c2ccco2)C1=O (stereo not given)	-7%[11.5 µM]	.	.	.	.	.
CC(=O)N1CCCN(C(=O)c2ccc3nc(Cc4ccccc4F)oc3c2)CC1	-6%	0	-5	2	19%	-1%
N=C1/C(=C\c2coc3ccccc3c2=O)C(=O)N=C2SC(c3ccncc3)=NN12	22%	112*	-14	2	-27%	?
Cc1cccc(C(=O)OCC(=O)N2CCCCCC2)c1C	.	-1	-16	0	5.6µM*	-5%
O=[N+]([O-])c1cccc(-c2ccc(C(=S)N3CCOCC3)o2)c1	23%	-1	-10	-3	4.5µM*	-3%
COc1cccc(NC(=O)C2CCN(c3nnc(C)c4c(C)n(-c5ccccc5)nc34)CC2)c1	.	0	-3	.	.	.
CCCCCCCCCCCCCCCCCC(=O)NCCc1ccc(O)c(O)c1	-2%	.	.	.	.	.
O=C(CSc1nnc(-c2ccccn2)o1)Nc1ccc(F)cc1	.	0	21	-2	114%	-5%
O=C(NCCc1c[nH]c2ccccc12)C(=O)Nc1ccccc1	1%	2	-19	-4	11µM*	-9%
Cc1ccc(Cn2ccnc2C(=O)Nc2ccccc2)cc1	-2%	0	-9	-2	13µM*	-3%
Cc1ccc(C)c(OCCn2nnc3ccccc32)c1	1%	1	-8	1	99%	-7%
COc1ccccc1-n1cnc2cc(NCc3ccccn3)ccc21	-3%	0	-51*	-1	-42%	-15%
O=C(c1ccccc1)c1c2c(cc3sc4ccccc4[n+]13)-c1cccc3cccc-2c13	-4%	54*	7	2	-74%	-14%
CCCn1c(NCc2cccc(OC)c2O)nc2ccccc21	25µM*	1	-2	0	6.3µM*	-1%
CC1CC(C)(C)N(C(=O)CN2CCN(C)CC2)c2ccccc21 (stereo not given)	3%	1	24	0	-25%	-2%
Oc1c(Br)cc(Br)cc1C=Nc1ccc2c(c1)OCCO2	-6%	2	-5	0	-31%	-1%
COc1ccc(OC)c(CNc2ncc(-c3ccc(Cl)cc3)n2C)c1	.	-1	-6	.	11%	.
Cc1ccc(-c2nnc(-c3ccc4ccccc4c3)o2)cc1	.	1	-2	0	4.5µM*	-2%
CCOc1ccccc1C(=O)Nc1ccc(S(=O)(=O)Nc2onc(C)c2C)cc1	.	1	13	.	.	.
CCC(=O)NCCc1sc2nc(-c3ccc(OC)cc3)nn2c1C	.	0	-28	.	5µM*	.
